Measured values as given in PubChem BioAssay (NCI).
The panel holds about 83,000 compounds, 20% with a hit somewhere; the sample as a whole holds those more often.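 A percent growth of 40 corresponds to 60% growth inhibition; 0 means no net growth; -100 means all cells died. Active threshold: below 10.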

Tests used:
Assay in all cases: NCI-60 one-dose screen, 48 h (100 = growth as untreated, 0 = no growth, -100 = all killed)
[1] = system: NCI-H23 lung; details: 10 µM unless noted
[2] = system: NCI-H226 lung; details: 10 µM unless noted
[3] = system: NCI-H322M lung; details: 10 µM unless noted
[4] = system: HOP-62 NSCLC; details: 10 µM unless noted
[5] = system: NCI-H460 lung; details: 10 µM unless noted
[6] = system: 786-0 renal; details: 10 µM unless noted
[7] = system: MDA-MB-231 breast; details: 10 µM unless noted
[8] = system: SF-268 CNS; details: 10 µM unless noted
[9] = system: SF-539 CNS; details: 10 µM unless noted
[10] = system: M14 melanoma; details: 10 µM unless noted
[11] = system: HCT-15 colon; details: 10 µM
[12] = system: U251 CNS; details: 10 µM unless noted
[13] = system: UACC-62 melanoma; details: 10 µM unless noted
[14] = system: SK-MEL-28 melanoma; details: 10 µM unless noted
[15] = system: UO-31 renal; details: 10 µM unless noted
[16] = system: OVCAR-5 ovarian; details: 10 µM unless noted
[17] = system: MDA-MB-435 melanoma; details: 10 µM unless noted
[18] = system: SW-620 colon; details: 10 µM unless noted
[19] = system: MCF7 breast; details: 10 µM unless noted
[20] = system: KM12 colon; details: 10 µM unless noted

Measured: growth

CC1(C)CC2(CC(C)(C)c3cc(O)c(O)cc32)c2cc(O)c(O)cc21
inactive: [1] 108% | [2] 85.7% | [3] 102% | [4] 95.9% | [5] 97.7% | [6] 94% | [7] 91.5% | [8] 88.6% | [9] 98.4% | [10] 98.1% | [11] 89.5% | [12] 92.3% | [13] 83.3% | [14] 97% | [15] 75.2% | [16] 93% | [17] 84.8% | [18] 95.7% | [19] 94.5% | [20] 94.4%

CCCCN(CCCC)CC(O)c1ccccc1 (stereo not given)
inactive: [1] 100% | [2] 113% | [3] 105% | [4] 114% | [5] 110% | [6] 103% | [7] 104% | [8] 114% | [9] 114% | [10] 100% | [11] 104% | [12] 100% | [13] 105% | [14] 103% | [15] 100% | [16] 93.6% | [17] 105% | [18] 102% | [19] 105% | [20] 104%

N#[N+]c1cnc([O-])[nH]c1=O
inactive: [1] 26.9% | [2] 88% | [3] 98.9% | [4] 105% | [5] 107% | [6] 93.9% | [7] 95.5% | [8] 97.5% | [9] 97.5% | [10] 108% | [11] 89.1% | [12] 98.3% | [13] 85.6% | [14] 104% | [15] 39% | [16] 83.9% | [17] 106% | [18] 89% | [19] 100% | [20] 100%
